DRD3 agonist – qHTS of D3 Dopamine Receptor Agonist: qHTS; AID 652048, 2013; 410,000 compounds, 0.58% hits; D3R DiscoveRx beta-arrestin cells, luminescence, 90 min; max activation, %; D(3) dopamine receptor (Homo sapiens), P35462; in the data active = max activation above about 30%
Target sequence (P35462 whole entry, looked up): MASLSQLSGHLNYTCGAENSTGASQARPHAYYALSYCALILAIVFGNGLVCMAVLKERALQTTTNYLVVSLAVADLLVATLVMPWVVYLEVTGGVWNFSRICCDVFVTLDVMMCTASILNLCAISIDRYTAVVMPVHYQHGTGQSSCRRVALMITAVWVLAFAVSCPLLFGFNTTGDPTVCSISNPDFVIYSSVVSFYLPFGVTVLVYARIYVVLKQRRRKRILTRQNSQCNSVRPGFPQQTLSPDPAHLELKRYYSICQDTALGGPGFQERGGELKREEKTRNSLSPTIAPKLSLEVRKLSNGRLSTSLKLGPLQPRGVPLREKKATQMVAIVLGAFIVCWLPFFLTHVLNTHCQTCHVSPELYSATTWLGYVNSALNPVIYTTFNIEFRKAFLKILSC
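Agonist mode: compounds and dopamine controls were applied to plated cells for 90 min at 37 degrees C after an overnight attachment at 1500 cells/well. Luminescent read-out followed 30 - 60 minutes at room temperature with DiscoveRx detection reagent.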
D3 antag – qHTS of D3 Dopamine Receptor Antagonist: qHTS. 360,000 compounds, 2.5% hits. D3R cells, DiscoveRx beta-arrestin luminescence, antagonist mode; active compounds read low. max response, negative = inhibition, %. D(3) dopamine receptor (Homo sapiens), P35462; in the data active = max response below about -50%; inconclusive = no clear call, values can overlap the other calls
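Cells plated overnight at 1500 cells/well, then exposed to library compounds with dopamine controls for 90 minutes at 37 degrees C. DiscoveRx reagent added for 30–60 minutes at room temperature; luminescence read, quantitative HTS format.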
Integrin act MD – qHTS for Activators of Integrin-Mediated Alleviation for Muscular Dystrophy. alpha7betagal myoblasts, beta-gal FDG fluorescence, 48 h. Potency, µM (highest dose often 38.3 µM), hits mostly activators. 350,000 compounds, 0.064% hits. AID 624291, 2012; active = well fitted activation curve with a large enough effect; inconclusive = small, poorly fitted or top-dose-only effect; inactive = no such curve, though single readings can be large or run the other way; note: nearly all actives have a fitted effect of over 60% in size
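Alpha7betagal+/- myoblasts (passage 13) were plated 16-24 hr, then exposed to compounds (1:260 dilution of DMSO stock) for 48 hours at 37C. After MPER lysis, β-galactosidase reporter activity was read as FDG fluorescence (ex 480/em 540) after 30 minutes.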
Of the large screens only hits and unclear results are named; the others gave an inactive call. A selection: hits, their analogues and other compounds. The true share with any hit is near 2.9%.

Cc1cccc(N(CC(=O)NC2CCCC2)C(=O)CS(=O)CC(=O)Nc2ccc3c(c2)OCO3)c1C (stereo unspecified)	none
COC(=O)c1ccc(Oc2cc(C)nc(SC)n2)cc1	none
CCCCn1c(SCC(=O)O)nc2ccccc21	D3 antag -80.2
O=C(O)c1cnn2c1NC(c1ccc(F)cc1)CC2C(F)(F)F (stereo unspecified)	none
CC1CCN(C(=O)CSc2nc3ccccc3[nH]2)CC1	D3 antag -53
CC(=O)c1cccc(NC(=O)c2cccc(NC(=O)c3ccco3)c2)c1	none
O=C(CN1CCCC1)Nc1ccc(F)c(Cl)c1	none
Cc1ccc(NC(=O)CN2C(=O)c3ccccc3C2=O)cc1	none
COc1ccc(CCNC(=O)C(=O)c2cn(CC(=O)N3CCOCC3)c3ccccc23)cc1OC	none
CCCCNc1c(-c2ccc(OC)c(SC(C)CC)c2)nc2cc(C)ccn12 (stereo unspecified)	DRD3 agonist 63
CCCCNC(=O)CSc1nc2nc(C)c(Cc3c(F)cccc3Cl)c(C)n2n1	none (no result: D3 antag, Integrin act MD)
Cc1nc2cc(C)c(C)cc2s1	none
O=C(Nc1ccc(F)cc1)OCCN1CCN(Cc2ccccc2)CCC1=O	none
COc1ccccc1Oc1ccnc2cc(Cl)ccc12	none
CCN(CC)CCCN(Cc1cc2ccc(C)c(C)c2[nH]c1=O)C(=O)NC1CCCCC1	D3 antag -57
COc1ccccc1N1CCN(/N=C/c2cccc(OC)c2OC)CC1	none
CCC(=O)NC(c1cccs1)c1ccc2cccnc2c1O (stereo unspecified)	none
Fc1ccc2nc(N3CCOCC3)sc2c1	none
CCOC(=O)COc1ccccc1/C=C1/NC(=O)NC1=O	none
CCc1nn(CC(=O)NCCCN2CCc3ccccc3C2)c(=O)c2cc3sccc3n12	D3 antag -112.4
Oc1ccc(Cl)cc1CNCc1ccc(F)c(F)c1	none
CCOC(=O)C1CCN(Cc2cc(C(C)C)c(O)c(C(C)C)c2)CC1	D3 antag -69
O=C(O)Cn1c(SCc2ccccc2)nc2ccccc21	D3 antag -53.4
CC1CCN(S(=O)(=O)c2ccc(NC(=O)c3ccccc3F)cc2)CC1	none
CCCCCCSc1cc(-c2nc3ccc(C)cn3c2NCCCC)ccc1OC	DRD3 agonist 71
N#Cc1ccccc1OCCCN1CCC(C(O)(c2ccccc2)c2ccccc2)CC1	D3 antag -96.2 (no result: Integrin act MD)
COc1cc(OC)cc(C(=O)NCC(=O)OCc2ccc(Cl)c(Cl)c2)c1	none
COc1ccc(C2CC(c3ccc(Br)cc3)=NN2C(=O)CCC(=O)O)cc1OC (stereo unspecified)	none
CCCCNc1c(-c2ccc(SC3CCCCC3)c(OC)c2)nc2ccc(C)cn12	none
Cc1ccc(NC(=O)CCN2C(=O)C3CC=CCC3C2=O)cc1Cl (stereo unspecified)	D3 antag inconclusive
CCOc1ccc(C(Nc2cccnc2)c2cc(Cl)c3cccnc3c2O)cc1 (stereo unspecified)	D3 antag -58.1
O=C(NNC(=O)c1ccc2nonc2c1)Nc1ccc(Cl)cc1	D3 antag -69
O=C(NC(=S)NNC(=O)c1ccccc1O)c1cccc([N+](=O)[O-])c1	DRD3 agonist 43.1
CC(C)(C)c1cc(C(=O)N/N=C/c2ccc(-c3ccccc3[N+](=O)[O-])o2)n[nH]1	D3 antag inconclusive
CC1CC(C)CN(C(=O)/C(=C\c2ccccc2)c2ccccc2)C1 (stereo unspecified)	none
Cc1cc(NC(=O)c2cccc(C(=O)Nc3cc(C)on3)n2)no1	none
O=C(Nc1cccc2cccnc12)c1csc([C@@H]2O[C@H](CO)[C@H](O)[C@H](O)[C@H]2O)n1	D3 antag -117 (no result: Integrin act MD)
CCOC(=O)c1cnc2ccc(Br)cc2c1NCC(C)O (stereo unspecified)	none
CC1=C/C(=C(/c2ccc(O)c(C)c2)c2ccccc2S(=O)(=O)O)C=CC1=O	D3 antag -56
CCCCN(CC)CCNC(=O)C1c2cc(OC)c(OC)cc2C(=O)N2CCc3ccccc3C12 (stereo unspecified)	D3 antag -76.3
N#CC1=C(N)C(C#N)(C#N)C(c2ccncc2)C2CN(C(=O)OCc3ccccc3)CC=C12 (stereo unspecified)	D3 antag -63.2
Cc1cccc(N2CCN(C(=O)C3CCN(c4ncnc5c4nc4n5CCCCC4)CC3)CC2)c1C	none
